# Measured values reported in the supplement of paper PMC8728848.
# The entries come from a sample that favours the strongest signals as a whole.
# How the values were obtained:
# Assay in all cases: glycan array binding signal (z-score within array); higher = stronger binding
# Settings in all cases: glycan notation: IUPAC condensed, linker removed
# Fuc(a1-2)Gal(b1-3)GlcNAc = molecular target: Fuc(a1-2)Gal(b1-3)GlcNAc
# In short: (§1)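 Columns mapping to the same glycan were averaged after glycan names were converted to IUPAC-condensed notation. The data come from 3228 arrays in the Consortium for Functional Glycomics database, limited to those with an available protein sequence. Binding is reported as a within-array Z-score averaged across arrays of one protein sequence and across linkers.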
# Fuc(a1-2)Gal(b1-4)Glc = molecular target: Fuc(a1-2)Gal(b1-4)Glc
# In short: as §1
# Fuc(a1-2)Gal(b1-4)GlcNAc = molecular target: Fuc(a1-2)Gal(b1-4)GlcNAc
# In short: as §1
# [1] = molecular target: Fuc(a1-2)Gal(b1-4)GlcNAc(b1-2)Man(a1-3)[Fuc(a1-2)Gal(b1-4)GlcNAc(b1-2)Man(a1-6)]Man(b1-4)GlcNAc(b1-4)GlcNAc
# In short: as §1
# [2] = molecular target: Fuc(a1-2)Gal(b1-4)GlcNAc(b1-3)Gal(b1-4)GlcNAc
# In short: as §1
# [3] = molecular target: Fuc(a1-2)Gal(b1-4)GlcNAc(b1-3)[Fuc(a1-3)[Gal(b1-4)]GlcNAc(b1-6)]Gal(b1-4)Glc
# In short: as §1
# [4] = molecular target: Fuc(a1-2)Gal(b1-4)[Fuc(a1-3)]GlcNAc
# In short: as §1
# [5] = molecular target: Fuc(a1-2)Gal(b1-4)[Fuc(a1-3)]GlcNAc(b1-3)Gal(b1-4)[Fuc(a1-3)]GlcNAc(b1-3)Gal(b1-4)[Fuc(a1-3)]GlcNAc
# In short: as §1
# [6] = molecular target: Fuc(a1-2)[Gal(a1-3)]Gal(b1-4)[Fuc(a1-3)]Glc
# In short: as §1
# [7] = molecular target: Fuc(a1-2)[Gal(a1-3)]Gal(b1-4)[Fuc(a1-3)]GlcNAc
# In short: as §1
# [8] = molecular target: Fuc(a1-2)[GalNAc(a1-3)]Gal(b1-3)GlcNAc(b1-6)GalNAc
# In short: as §1
# [9] = molecular target: Fuc(a1-2)[GalNAc(a1-3)]Gal(b1-4)GlcNAc
# In short: as §1
# [10] = molecular target: Fuc(a1-2)[GalNAc(a1-3)]Gal(b1-4)GlcNAc(b1-2)Man(a1-3)[Fuc(a1-2)[GalNAc(a1-3)]Gal(b1-4)GlcNAc(b1-2)Man(a1-6)]Man(b1-4)GlcNAc(b1-4)GlcNAc
# In short: as §1
# [11] = molecular target: Fuc(a1-3)[Gal(b1-4)]GlcNAc(b1-2)Man(a1-3)[Fuc(a1-3)[Gal(b1-4)]GlcNAc(b1-2)Man(a1-6)]Man(b1-4)GlcNAc(b1-4)[Fuc(a1-6)]GlcNAc
# In short: as §1
# [12] = molecular target: Gal(a1-3)Gal(b1-3)GlcNAc(b1-2)Man
# In short: as §1
# [13] = molecular target: Gal(b1-3)GlcNAc(a1-3)Gal(b1-4)GlcNAc
# In short: as §1
# Gal(b1-3)GlcNAc(b1-2)Man = molecular target: Gal(b1-3)GlcNAc(b1-2)Man
# In short: as §1
# [14] = molecular target: Gal(b1-3)[Neu5Ac(a2-6)]GlcNAc(b1-4)Gal(b1-4)Glc
# In short: as §1
# [15] = molecular target: Gal(b1-4)GlcNAc(b1-3)GalNAc
# In short: as §1
# Gal3S6S(b1-4)GlcNAc = molecular target: Gal3S6S(b1-4)GlcNAc
# In short: as §1
# Gal6S(b1-3)GlcNAc = molecular target: Gal6S(b1-3)GlcNAc
# In short: as §1
# Gal6S(b1-4)Glc = molecular target: Gal6S(b1-4)Glc
# In short: as §1
# GalNAc(b1-3)GalNAc = molecular target: GalNAc(b1-3)GalNAc
# In short: as §1
# Glc(b1-4)Glc = molecular target: Glc(b1-4)Glc
# In short: as §1
# GlcA(b1-3)GlcNAc = molecular target: GlcA(b1-3)GlcNAc
# In short: as §1
# [16] = molecular target: GlcNAc(a1-4)Gal(b1-3)GlcNAc
# In short: as §1
# [17] = molecular target: GlcNAc(b1-3)Gal(b1-4)GlcNAc(b1-3)Gal(b1-4)GlcNAc(b1-2)Man(a1-3)[GlcNAc(b1-3)Gal(b1-4)GlcNAc(b1-3)Gal(b1-4)GlcNAc(b1-2)Man(a1-6)]Man(b1-4)GlcNAc(b1-4)[Fuc(a1-6)]GlcNAc
# In short: as §1
# [18] = molecular target: GlcNAc(b1-3)Gal(b1-4)GlcNAc(b1-3)Gal(b1-4)GlcNAc(b1-3)Gal(b1-4)GlcNAc(b1-3)Gal(b1-4)GlcNAc(b1-2)Man(a1-3)[GlcNAc(b1-3)Gal(b1-4)GlcNAc(b1-3)Gal(b1-4)GlcNAc(b1-3)Gal(b1-4)GlcNAc(b1-3)Gal(b1-4)GlcNAc(b1-2)Man(a1-6)]Man(b1-4)GlcNAc(b1-4)[Fuc(a1-6)]GlcNAc
# In short: as §1
# Kdn(a2-3)Gal(b1-3)GlcNAc = molecular target: Kdn(a2-3)Gal(b1-3)GlcNAc
# In short: as §1
# [19] = molecular target: Neu5Ac(a2-3)Gal(b1-3)GalNAc
# In short: as §1
# [20] = molecular target: Neu5Ac(a2-3)Gal(b1-3)GalNAc(b1-4)[Neu5Ac(a2-8)Neu5Ac(a2-3)]Gal(b1-4)Glc
# In short: as §1
# [21] = molecular target: Neu5Ac(a2-3)Gal(b1-3)GlcNAc
# In short: as §1
# [22] = molecular target: Neu5Ac(a2-3)Gal(b1-3)GlcNAc(b1-2)[Neu5Ac(a2-3)Gal(b1-3)GlcNAc(b1-4)]Man(a1-6)[Neu5Ac(a2-3)Gal(b1-3)GlcNAc(b1-2)Man(a1-3)]Man(b1-4)GlcNAc(b1-4)GlcNAc
# In short: as §1
# [23] = molecular target: Neu5Ac(a2-3)Gal(b1-3)GlcNAc(b1-3)Gal(b1-4)GlcNAc
# In short: as §1
# [24] = molecular target: Neu5Ac(a2-3)Gal(b1-3)[Fuc(a1-4)]GlcNAc
# In short: as §1
# [25] = molecular target: Neu5Ac(a2-3)Gal(b1-3)[Fuc(a1-4)]GlcNAc(b1-3)Gal(b1-3)[Fuc(a1-4)]GlcNAc
# In short: as §1
# [26] = molecular target: Neu5Ac(a2-3)Gal(b1-3)[Fuc(a1-4)]GlcNAc(b1-3)Gal(b1-4)[Fuc(a1-3)]GlcNAc
# In short: as §1
# [27] = molecular target: Neu5Ac(a2-3)Gal(b1-3)]Neu5Ac(a2-3)Gal(b1-4)]GlcNAc
# In short: as §1
# [28] = molecular target: Neu5Ac(a2-3)Gal(b1-4)GlcNAc(b1-2)Man(a1-3)[Neu5Ac(a2-3)Gal(b1-4)GlcNAc(b1-2)Man(a1-6)]Man(b1-4)GlcNAc(b1-4)GlcNAc
# In short: as §1
# [29] = molecular target: Neu5Ac(a2-3)Gal(b1-4)GlcNAc(b1-3)Gal(b1-4)GlcNAc
# In short: as §1
# [30] = molecular target: Neu5Ac(a2-3)Gal(b1-4)GlcNAc6S
# In short: as §1
# [31] = molecular target: Neu5Ac(a2-3)Gal(b1-4)[Fuc(a1-3)]GlcNAc(b1-3)Gal
# In short: as §1
# [32] = molecular target: Neu5Ac(a2-3)Gal6S(b1-4)GlcNAc
# In short: as §1
# [33] = molecular target: Neu5Ac(a2-3)Gal6S(b1-4)[Fuc(a1-3)]GlcNAc
# In short: as §1
# [34] = molecular target: Neu5Ac(a2-3)GalNAc(b1-4)GlcNAc
# In short: as §1
# [35] = molecular target: Neu5Ac(a2-6)Gal(b1-4)GlcNAc(b1-3)Gal(b1-4)GlcNAc(b1-6)[Gal(b1-3)]GalNAc
# In short: as §1
# [36] = molecular target: Neu5Ac(a2-6)Gal(b1-4)GlcNAc(b1-6)[Gal(b1-3)GlcNAc(b1-3)]Gal(b1-4)Glc
# In short: as §1
# Neu5Ac(a2-8)Neu5Ac = molecular target: Neu5Ac(a2-8)Neu5Ac
# In short: as §1
# [37] = molecular target: Neu5Ac(a2-8)Neu5Ac(a2-3)Gal(b1-3)GalNAc(b1-4)[Neu5Ac(a2-3)]Gal(b1-4)Glc
# In short: as §1
# [38] = molecular target: Neu5Ac(a2-8)Neu5Ac(a2-8)Neu5Ac
# In short: as §1
# [39] = molecular target: Neu5Ac(a2-8)Neu5Ac(a2-8)Neu5Ac(a2-8)Neu5Ac(a2-3)[GalNAc(b1-4)]Gal(b1-4)Glc
# In short: as §1
# [40] = molecular target: Neu5Gc(a2-3)Gal(b1-4)GlcNAc(b1-3)Gal(b1-4)GlcNAc(b1-2)Man(a1-3)[Neu5Gc(a2-3)Gal(b1-4)GlcNAc(b1-3)Gal(b1-4)GlcNAc(b1-2)Man(a1-6)]Man(b1-4)GlcNAc(b1-4)GlcNAc
# In short: as §1
# [41] = molecular target: Neu5Gc(a2-6)Gal(b1-4)GlcNAc
# In short: as §1
binder,measurement,setting,value
CBM40 CPF071 (Clostridium perfringens) (protein) MAHHHHHHVGTGSNDDDDKSPDPMLSSLGEYKDINLESSNASNITYDLEKYKNLDEGTIVVRFNSKDSKIQSLLGISNSKTKNGYFNFYVTNSRVGFELRNQKNEGNTQNGTENLVHMYKDVALNDGDNTVALKIEKNKGYKLFLNGKMIKEVKDTNTKFLNNIENLDSAFIGKTNRYGQSNEYNFKGNIGFMNIYNEPLGDDYLLSKTGETK,glycan array binding signal (z-score),Fuc(a1-2)Gal(b1-3)GlcNAc,-0.384
same,glycan array binding signal (z-score),Fuc(a1-2)Gal(b1-4)Glc,-0.55
same,glycan array binding signal (z-score),Fuc(a1-2)Gal(b1-4)GlcNAc,-0.027
same,glycan array binding signal (z-score),[1],-0.22
same,glycan array binding signal (z-score),[2],0.231
same,glycan array binding signal (z-score),[3],2.74
same,glycan array binding signal (z-score),[4],0.074
same,glycan array binding signal (z-score),[5],0.635
same,glycan array binding signal (z-score),[6],-0.299
same,glycan array binding signal (z-score),[7],-0.541
same,glycan array binding signal (z-score),[8],0.171
same,glycan array binding signal (z-score),[9],-0.116
same,glycan array binding signal (z-score),[10],-0.216
same,glycan array binding signal (z-score),[11],-0.443
same,glycan array binding signal (z-score),[12],0.599
same,glycan array binding signal (z-score),[13],-0.517
same,glycan array binding signal (z-score),Gal(b1-3)GlcNAc(b1-2)Man,-0.631
same,glycan array binding signal (z-score),[14],-0.087
same,glycan array binding signal (z-score),[15],-0.419
same,glycan array binding signal (z-score),Gal3S6S(b1-4)GlcNAc,-0.144
same,glycan array binding signal (z-score),Gal6S(b1-3)GlcNAc,-0.48
same,glycan array binding signal (z-score),Gal6S(b1-4)Glc,-0.246
same,glycan array binding signal (z-score),GalNAc(b1-3)GalNAc,0.09
same,glycan array binding signal (z-score),Glc(b1-4)Glc,2.37
same,glycan array binding signal (z-score),GlcA(b1-3)GlcNAc,0.262
same,glycan array binding signal (z-score),[16],-0.341
same,glycan array binding signal (z-score),[17],-0.411
same,glycan array binding signal (z-score),[18],-0.108
same,glycan array binding signal (z-score),Kdn(a2-3)Gal(b1-3)GlcNAc,-0.464
same,glycan array binding signal (z-score),[19],-0.019
same,glycan array binding signal (z-score),[20],-0.469
same,glycan array binding signal (z-score),[21],0.994
same,glycan array binding signal (z-score),[22],2.77
same,glycan array binding signal (z-score),[23],-0.328
same,glycan array binding signal (z-score),[24],2.38
same,glycan array binding signal (z-score),[25],0.256
same,glycan array binding signal (z-score),[26],1.09
same,glycan array binding signal (z-score),[27],10.7
same,glycan array binding signal (z-score),[28],-0.305
same,glycan array binding signal (z-score),[29],1.96
same,glycan array binding signal (z-score),[30],5.07
same,glycan array binding signal (z-score),[31],1.97
same,glycan array binding signal (z-score),[32],16.3
same,glycan array binding signal (z-score),[33],5.09
same,glycan array binding signal (z-score),[34],0.216
same,glycan array binding signal (z-score),[35],0.025
same,glycan array binding signal (z-score),[36],-0.069
same,glycan array binding signal (z-score),Neu5Ac(a2-8)Neu5Ac,0.538
same,glycan array binding signal (z-score),[37],-0.205
same,glycan array binding signal (z-score),[38],-0.128
same,glycan array binding signal (z-score),[39],-0.358
same,glycan array binding signal (z-score),[40],2.46
same,glycan array binding signal (z-score),[41],-0.336
